The structures appear in SMILES notation. Entries with a potency or affinity are not part of this list.

30 compounds from ChEMBL document CHEMBL4513139, “CO-ADD screening of University of Strathclyde (UK) compounds” can be followed below.

In this test the test system is Escherichia coli. The conditions noted are these: Concentration 32 ug.mL-1; ASSAY_TEST Inhibition of Bacterial Growth; detection method Absorption (OD600); MEDIA CAMHB; plate type 384well; NBS; CORNING #3640; time 18 hr.
Consider `CC(C)CCc1sc(NC(=O)c2cc(NC(=O)c3ccc(/C=C/c4cc5ccccc5nc4On4nnc5ccccc54)cc3)cn2C)nc1C(=O)NCCN1CCOCC1.O=C(O)C(F)(F)F`, for which the Inhibition is -13.53%. Take `Cc1ncc(Cn2cc(CCO)nn2)c(N)n1`: the Inhibition is reported as -15.62%. `CC(=O)Nc1cc(C(=O)Nc2cc(C(=O)Nc3cc(C(=O)NCCCN(C)C)n(C)c3)n(C)c2)n(C)c1.O=C(O)C(F)(F)F`: the Inhibition is listed as -5.37%. `Cn1cc(NC(=O)c2cc(NC(=O)CCC(=O)O)cn2C)cc1C(=O)NCCN1CCOCC1.O=C(O)C(F)(F)F`: the Inhibition is -3.43%. Regarding `CC(C)CCn1cc(NC(=O)c2cc(NC(=O)c3cc(NC(=N)c4ccccc4)cn3C)cn2C)cc1C(=O)NCCCN(C)C.O=C(O)C(F)(F)F.O=C(O)C(F)(F)F`, the Inhibition was -19.15%. On to `CC(C)CCc1sc(NC(=O)c2cc(NC(=O)c3ccc(/C=C/c4cc5ccccc5nc4Cl)cc3)cn2C)nc1C(=O)NCCN1CCOCC1.O=C(O)C(F)(F)F`, for which the Inhibition is listed as -19.26%.

For `CC(=O)N(C(C)=O)c1cc(C(=O)Nc2cc(C(=O)NCCC(=N)N)n(C)c2)n(C)c1.O=C(O)C(F)(F)F`, the Inhibition worked out at 6.79%. As for `COc1ccc(CC(=O)Nc2cc(C(=O)Nc3cc(C(=O)Nc4cn(CCCN(C)C)cn4)n(C)c3)n(C)c2)cc1.O=C(O)C(F)(F)F`, the figure is -5.32%; as for `COC(=O)c1ccc(C(=O)Nc2cc(C(=O)Nc3cc(C(=O)NCCN4CCOCC4)n(C)c3)n(C)c2)cc1.O=C(O)C(F)(F)F`, -5.56%. As for `CC(C)c1sc(N)nc1C(=O)Nc1cc(C(=O)Nc2cc(C(=O)NCCN3CCOCC3)n(C)c2)n(C)c1.O=C(O)C(F)(F)F`, the figure is -18.06%. Next, `COCCOC1CCN(C(=O)c2cc(NC(=O)c3cc(NC(=O)c4ccc(/C=C/c5ccc(OC)cc5)cc4)cn3C)cn2C)CC1.O=S(=O)(O)O`: 96.85%; `Cc1ncc(CNc2cccc(F)c2)c(N)n1`: 3.54%. For `CN(C)CCCNC(=O)c1cc(NC(=O)c2cc(NC(=O)c3cc(NC(=N)c4ccccc4)cn3C)cn2C)cn1C.O=C(O)C(F)(F)F.O=C(O)C(F)(F)F`, the Inhibition was -15.33%. Next, `COc1ccc(/C=C(/C(=O)Nc2cc(C(=O)Nc3cc(C(=O)NCCCN(C)C)n(C)c3)n(C)c2)c2ccc(OC)cc2)cc1.O=C(O)C(F)(F)F`: -8.57%; `Cc1ncc(Cn2cc(CCC(=O)O)nn2)c(N)n1.O=C(O)C(F)(F)F`: -17.36%; `Cc1ncc(Cn2cc(CCCCO)nn2)c(N)n1`: -20.02%.

Turning to `Cn1cc(NC(=O)c2cc(NC(=O)c3sc(N)nc3C(F)(F)F)cn2C)cc1C(=O)NCCC(=N)N.O=C(O)C(F)(F)F`, the Inhibition was -25.01%. Next, `Cc1ncc(Cn2cc(CO)nn2)c(N)n1`: -17.13%.

Regarding `CC(=N)Nc1cc(C(=O)Nc2cc(C(=O)Nc3cc(C(=O)NCCN4CCOCC4)n(C)c3)n(C)c2)n(C)c1.O=C(O)C(F)(F)F.O=C(O)C(F)(F)F`, the Inhibition was -8.61%. As for `COc1cccc(C(=N)Nc2cc(C(=O)Nc3cc(C(=O)NCCC(=N)N)n(C)c3)n(C)c2)c1.O=C(O)C(F)(F)F.O=C(O)C(F)(F)F`, the figure is 3.74%; as for `COc1cccc(C(=O)Nc2cc(C(=O)Nc3cc(C(=O)Nc4cn(CCCN(C)C)cn4)n(C)c3)n(C)c2)c1.O=C(O)C(F)(F)F`, -11.39%.

For the compound `Cc1ncc(CNc2ccc(Cl)cc2)c(N)n1`, the Inhibition is reported as 2.07%.

With `COC(=O)c1ccc(C(=O)Nc2cc(C(=O)Nc3cc(C(=O)NCCC(=N)N)n(C)c3)n(C)c2)cc1.O=C(O)C(F)(F)F`, the Inhibition is reported as -18.97%. Regarding `CC(C)c1sc(N)nc1C(=O)Nc1cc(C(=O)NCCN2CCOCC2)n(C)c1.O=C(O)C(F)(F)F`, the Inhibition is recorded as -3.07%.

Take `CC(=O)Nc1cc(C(=O)Nc2cc(C(=O)Nc3cc(C(=O)NCCCN(C)C)n(CCC(C)C)c3)n(C)c2)n(C)c1.O=C(O)C(F)(F)F`: the Inhibition was -19.43%.

Take `COc1cccc(C(=N)Nc2cc(C(=O)Nc3cc(C(=O)Nc4cc(C(=O)NCCCN(C)C)n(C)c4)n(C)c3)n(C)c2)c1.O=C(O)C(F)(F)F.O=C(O)C(F)(F)F`: the Inhibition is -2.32%.

As for `COc1cccc(C(=N)Nc2cc(C(=O)Nc3cc(C(=O)Nc4cn(CCCN(C)C)cn4)n(C)c3)n(C)c2)c1.O=C(O)C(F)(F)F.O=C(O)C(F)(F)F`, the Inhibition is on record as -11.88%. As for `Cc1ncc(Cn2cc(CCCO)nn2)c(N)n1`, the figure is -17.2%; as for `Cc1ncc(Cn2cc(CC(N)C(=O)O)nn2)c(N)n1.Cl` (stereo not given), -16.87%. Consider `CN(C)CCCNC(=O)c1cc(NC(=O)c2cc(NC(=O)c3cc4ccccc4cn3)cn2C)cn1C.O=C(O)C(F)(F)F`, for which the Inhibition is on record as -10.84%.
